DT40 TDP1 no CPT: qHTS for Inhibitors of human tyrosyl-DNA phosphodiesterase 1 (TDP1): qHTS in cells in absence of CPT | Potency, µM (doses to about 46.2 µM), for inactives: at the highest dose activity change, negative = growth inhibition, actives largely listed as inhibitors | 420,000 compounds, 15% hits | AID 686978, 2013 | DT40 Tdp1-/- hTDP1 cells, no CPT, ATP luminescence, 48 h; also: potency is read from the fitted curve at half-maximal effect; nearly all actives have a fitted effect of over 55% in size
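A cellular qHTS used chicken DT40 cells lacking endogenous Tdp1 but carrying stably transfected human TDP1. Compounds were applied without camptothecin, and cell growth kinetics were judged by ATP-dependent luminescence after ≥48 hr.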
IL-1B inflam inh: inhibitors of inflammasome signaling (IL-1 beta secretion). THP-1 LPS/ATP IL-1B secretion, AlphaLISA, 16 h; active compounds read low. activity change, % at 57.5 µM. 360,000 compounds, 4.7% hits. AID 743279; in the data active = activity change below about -50%; inconclusive = mostly about -30% to -49%
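Secreted IL-1B measured by AlphaLISA bead assay after 16 h compound exposure of THP-1 cells; compounds (final up to 57.5 uM) added 1 h before LPS (250 ng/mL) and ATP (1.25 mM) stimulation; lower signal means less secretion.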
HT1080 IDH1KD tx: kills HT-1080 cells with IDH1 knockdown | HT-1080 IDH1 knockdown viability, ATP luminescence, 48 h | Potency, µM (series often up to 46.1 µM), for the others: top-dose activity, negative = toxicity, hits mostly cytotoxic | 360,000 compounds, 2% hits | AID 686971;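 also: potency is read from the fitted curve at half-maximal effect; 0% = DMSO wells and -100% = cell-free medium wells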
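In this qHTS, HT-1080 cells depleted of IDH1 are exposed for 48 h at 37 °C to compound titrations. Toxicity is scored from CellTiter-Glo luminescence, with DMSO as full viability and medium alone as none.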
uPA generation: inhibitors of cell surface uPA generation. cell surface uPA generation assay, qHTS. Potency, µM (highest dose often 38.3 µM), inactives show at the highest dose activity change, negative = inhibition, usual class: inhibitors. 330,000 compounds, 0.31% hits. AID 540303; active = well fitted inhibition curve with a large enough effect; inconclusive = small, poorly fitted or top-dose-only effect; inactive = no such curve, though single readings can be large or run the other way; tested in mouse RAW 264.7 cells; also: potency is read from the fitted curve at half-maximal effect; nearly all actives have a fitted effect of over 55% in size
DT40 TDP1 CPT: DT40-hTDP1 cell growth loss with CPT; chicken DT40 Tdp1-/-;hTDP1 cells + 20 nM CPT, ATP luminescence, 48 h; 420,000 compounds, 12% hits; AID 686979; Potency, µM (top dose mostly 46.2 µM), for the others: at the top dose activity change, negative = growth inhibition, hits mostly inhibitors; also: potency is read from the fitted curve at half-maximal effect; nearly all actives have a fitted effect of over 55% in size
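Cell growth measured by CellTiter-Glo luminescence after a minimum 48 h, 37 C compound exposure with 20 nM CPT in Tdp1-knockout DT40 cells stably expressing hTDP1, seeded 400/well; qHTS titration format.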
HT1080-NT tox: kills 2HG-producing HT-1080-NT fibrosarcoma cells; HT-1080-NT fibrosarcoma viability, CellTiter-Glo ATP luminescence, 48 h; Potency, µM (top dose mostly 46.1 µM), for inactives: top-dose activity, negative = less viability, hits mostly cytotoxic; 360,000 compounds, 1.6% hits; AID 686970;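 also: NT is the 2HG producing partner of a matched IDH1 knockdown line; potency is read from the fitted curve at half-maximal effect; 0% = DMSO-treated cells and -100% = media-only wells without cells; nearly all actives have a fitted effect of over 55% in size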
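Compounds were tested in concentration-response format on HT-1080-NT cells for 48 hours at 37 degrees C. Cell viability came from CellTiter-Glo luminescence; curves were classified by r2, response magnitude and activity.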
Starred values were filed as active, the others as inactive; ? = inconclusive; . = no result shown; ! = not active in a repeat; [ ] = another dose, or the depositor's remark. This is a sample that favours compounds with a hit; in the whole collection about 19% have one here. Unless noted, calls follow the shape of the dose curve; as a rule, active = well fitted curve in the direction sought with a large enough effect; inconclusive = small, poorly fitted or top-dose-only effect, or another doubt; inactive = no such curve, though single readings can be large; an effect the other way counts as inactive or inconclusive. Unless noted, % is scaled to controls: 0 for no effect and ±100 for the full control effect.

SMILES | DT40 TDP1 no CPT | IL-1B inflam inh | HT1080 IDH1KD tx | uPA generation | DT40 TDP1 CPT | HT1080-NT tox
COc1ccc2o/c(=N\O)c(C(=O)Nc3ccc(C)cc3)cc2c1 | ? | ? | 10% | -4% | 23µM* | 3%
COc1ccc(C(CNC(=O)Cc2ccc(Cl)c(Cl)c2)N2CCCCC2)cc1 (stereo not given) | ? | -8 | -3% | -11% | ? | -26%
COc1ccc(-n2c(-c3ccco3)nc3ccccc3c2=O)cc1 | 23µM* | 0 | -5% | -4% | ? | -10%
Brc1ccc(Oc2cc(Br)c(Br)cc2Br)c(Br)c1 | ? | 36 | -3% | 2% | 12% | ?
Cc1ccsc1/C=C1\C(=O)NC(=S)N(C)C1=O | 3.3µM* | -94* | -2% | -24% | 5.8µM* | 0%
Oc1ccc2c3c1O[C@H]1c4[nH]c5ccccc5c4C[C@@]4(O)[C@@H](C2)N(CC2CC2)CC[C@]314 | 11% | -61* | ? | -12% | 19% | ?
C=CCN1C(=O)NC(=O)/C(=C/c2ccc(OC)c(COc3ccc(NC(C)=O)cc3)c2)C1=O | 3.7µM* | 13 | ? | -4% | 2.6µM* | ?
O=C1C=C(c2ccc3ncccc3c2)C[C@@H](c2ccc(Cl)cc2)C1 | ? | -15 | -29% | ? | 23µM* | ?
O=C1NCN(c2ccccc2)C12CCN(CC1COc3ccccc3O1)CC2 (stereo not given) | -20% | . | . | . | -3% | .
CCn1c(=O)cc(SCC(=O)N2CCC3(CC2)OCCO3)c2ccccc21 | ? | ? | -13% | . | ? | -1%
COc1cc(CC(C)N)c(OC)cc1Br (stereo not given) | 28µM* | . | . | . | ? | .
O=C1NC(=O)C(=Cc2ccc(-c3ccc(S(=O)(=O)N4CCOCC4)cc3)o2)C(=O)N1 | ? | -3 | 13% | 0% | ? | 15%
CCOP(=O)(OCC)C1(O)C(=O)Nc2ccc(Br)cc21 (stereo not given) | 16µM* | 33 | 1% | -2% | ? | 1%
NC(=O)[C@@H]1CCCN1C(=O)[C@H](Cc1ccccc1)NC(=O)[C@@H]1CCCN1C(=O)[C@@H](N)Cc1ccc(O)cc1 | 14%[4.12 µM] | . | . | . | -4%[4.12 µM] | .
NCCc1cccc(O)c1 | -12% | . | . | . | -8% | .
Cc1c(C(=O)N2CCC3(CC2)OCCO3)sc2ncnc(N3CCN(c4ccccn4)CC3)c12 | 16µM* | -81* | 7% | 13% | 21µM* | 0%
CN1CC(C#N)C2(O)c3ccccc3CCC2C1 (stereo not given) | 5% | -6 | -1% | -1% | 4% | 11%
COC(=O)C1=C(c2cccc(C#N)c2)C[C@@H]2CC[C@H]1N2C(=O)NCCCOC(C)C | -10% | 0 | 5% | -8% | 4% | 2%
CC(C)CCNC(=O)c1c(N)n(Cc2ccc3c(c2)OCO3)c2nc3ccccc3nc12 | ? | ? | 8% | . | ? | 0%
CC/C(=N\NC(=S)Nc1ccccc1)c1c(O)[nH]c(=O)[nH]c1=O | 8% | 33 | 17% | 23% | 9% | 8%
COC(=O)C1=C(c2ccc(OCc3ccccc3)cc2)C[C@@H]2CC[C@H]1N2C(=O)NCc1cccc(OC)c1 | 21µM* | -19 | -3% | ? | 18µM* | 13%
COC(=O)C1CN(C#N)N(c2ccc(Cl)cc2)C12c1ccccc1-c1ccccc12 (stereo not given) | 2.9µM* | -97* | 3.7µM* | -12% | 3.3µM* | 3.3µM*
NC1C[C@H]1c1ccccc1 (stereo not given in full) | -5% | . | . | . | -12% | .
CC1(C)Cc2c(sc3nc4n(-c5ccccc5)c(=O)c(CCC(=O)O)nn4c(=O)c23)CO1 | -29% | 13 | -4% | -8% | ? | 6%
O=C(Cn1c(=O)oc2cc(S(=O)(=O)N3CCCC3)ccc21)Nc1cccc(C(F)(F)F)c1 | 15µM* | 4 | -14% | -3% | 13µM* | -16%
SMILES | DT40 TDP1 no CPT | IL-1B inflam inh | HT1080 IDH1KD tx | uPA generation | DT40 TDP1 CPT | HT1080-NT tox
CCN1C[C@]2(C)CC[C@H](O)[C@]34C1[C@H](C[C@H]23)[C@@]1(O)C[C@H](OC)[C@H]2C[C@@H]4[C@@H]1C2O (stereo not given in full) | -2% | 21 | -2% | 20% | -6% | ?
Nc1ccccc1N=Cc1c(O)n(CCC2=CCCCC2)c(=O)[nH]c1=O | ? | 6 | 0% | -4% | ? | -6%
O=C(c1ccc(N2CC3CC(C2)c2cccc(=O)n2C3)c([N+](=O)[O-])c1)N1CCCC1 (stereo not given) | -8% | 8 | 0% | -3% | 3% | -12%
COc1ccc(Cl)cc1NC(=O)CN1C(=O)CN=C(c2ccccc2)c2cc(Cl)ccc21 | 15µM* | . | . | . | ? | .
CC1=C(C/C(C)=C/c2ccccc2)/C(=C/CO)[C@H](O)[C@](C)(O)C12CC2 | ? | -15 | 17% | 2% | ? | 18%
C[C@@H]1[C@H]2Cc3ccc(O)cc3[C@]1(C)CCN2C | -11%[166 µM] | . | . | . | -1%[166 µM] | .
CC(Cc1ccccc1Sc1ccc(O)cc1)N(C)C (stereo not given) | 21µM* | -5 | -15% | -8% | ? | -1%
Cc1ccc(N2C(=O)NC(=O)/C(=C/c3ccc(-c4ccc(C(=O)O)c(Cl)c4)o3)C2=O)cc1 | 6% | 0 | 18% | 8% | 1% | 24%
O=c1c2ccccc2nc(/C=C\c2ccccc2[N+](=O)[O-])n1-c1ccccc1O | 23µM* | -98* | ? | 5% | ? | ?
COCC1CCCCN1C(=O)c1ccc(OC)c(OC2CCN(C(C)C)CC2)c1 (stereo not given) | -5% | -3 | 4% | ? | -1% | -1%
C/C=C1/CC(C)C(C)(O)C(=O)OCC2CCN3CCC(OC1=O)C23 (stereo not given) | -6% | 0 | 15% | -4% | -4% | 20%
CC(=O)Oc1ccc(Cl)c2cccnc12 | 8.2µM* | . | . | . | 3.7µM* | .
Nc1ccc(C2(c3ccc(N)cc3)c3ccccc3-c3ccccc32)cc1 | 15% | -171* | 16µM* | 4% | 26% | ?
CN1CC2([N+](=O)[O-])CC=C(Cl)C([N+](=O)[O-])(C1)C2 (stereo not given) | 1% | 5 | 10% | 2% | 0% | 21%
CCCCOc1ccc(Cn2c(=O)oc3ccccc32)cc1 | ? | 18 | -5% | 4% | ? | 1%
NC(=O)OCCCc1ccccc1 | 21µM*! | -7 | 11% | -5% | 5.3µM*! | 1%
O=P(Nc1ccccc1)(Nc1ccccc1)Oc1cccc(Cl)c1 | ? | -12 | ? | . | ? | ?
Cc1cccc(NP(=O)(Oc2ccccc2)Oc2ccccc2)c1C | ? | -89* | -18% | . | ? | ?
CCOc1cc(CNCCc2c[nH]c3ccccc23)cc(Cl)c1OC | 5.8µM* | -103* | 21µM* | 2% | 8.2µM* | 18µM*
Cc1nn(CC(=O)N2CCC3(CC2)OCCO3)c(=O)c2cc3ccccc3n12 | -11% | 0 | 8% | -2% | -10% | 2%
